LEDGF integ inh – blockers of LEDGF/p75-dependent integrase strand transfer – biochemical, TR-FRET, high throughput, primary screen | HIV-1 integrase (with human LEDGF/p75) | TR-FRET IN-LEDGF/p75 DNA integration, Eu/Cy5 | inhibition, % at 3.7 µM | 0.64% of 370,000 active | AID 743269, 2014;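 active means inhibition above the screen-wide mean plus 3 SD, cut at about 13% in these data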;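 further: signal is the Cy5 over europium emission ratio at 671 and 618 nm; 0% = plate median of compound wells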
UHRF1 MBD2 ctr – UHRF1 methylated DNA binding inhibitors, primary screen, counter-screen for MBD2 inhibitor project, biochemical, TR-FRET, human UHRF1, single concentration; E3 ubiquitin-protein ligase UHRF1 (Homo sapiens), Q96T88; UHRF1 binding to methylated oligo; inhibition, % at 4.4 µM; 0.75% of 370,000 active; AID 687016, 2013; in the data active means inhibition above about 21%;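 further: UHRF1 SRA domain binding a hemimethylated CpG hairpin DNA probe; 0% = median of test compound wells and 100% = reference inhibitor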
PRMT1 inh – PRMT1 methyltransferase inhibitors, primary screen, biochemical, fluorescence polarization; recombinant PRMT1, activity-based probe fluorescence polarization; inhibition, % at 2.79 µM; AID 652257, 2013; 1.3% of 370,000 active; Protein arginine N-methyltransferase 1 (Homo sapiens), Q99873;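 active means inhibition above about 21% made by adding two undisclosed values, limit read from the data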
Target sequence (Q99873 whole entry, looked up): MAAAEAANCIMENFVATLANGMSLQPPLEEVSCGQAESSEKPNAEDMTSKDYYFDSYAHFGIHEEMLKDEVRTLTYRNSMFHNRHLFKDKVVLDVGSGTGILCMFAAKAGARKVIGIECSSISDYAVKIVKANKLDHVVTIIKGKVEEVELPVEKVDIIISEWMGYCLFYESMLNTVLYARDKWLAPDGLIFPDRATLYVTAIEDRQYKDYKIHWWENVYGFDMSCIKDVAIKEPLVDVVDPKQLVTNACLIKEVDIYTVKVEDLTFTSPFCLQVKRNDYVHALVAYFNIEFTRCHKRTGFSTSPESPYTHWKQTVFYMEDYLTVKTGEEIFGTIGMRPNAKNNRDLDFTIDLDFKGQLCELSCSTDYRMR
MBD2 DNA inh – inhibitors of MBD2 binding to methylated DNA, primary screen, biochemical, TR-FRET, DNA-binding domain, human; Methyl-CpG-binding domain protein 2 (Homo sapiens), Q9UBB5; MBD2 binding to methylated oligonucleotide; inhibition, % at 4.4 µM; 0.31% of 370,000 active; AID 686964, 2013; in the data active means inhibition above about 13%
IN multimer act – HIV-1 IN multimer formation enhancers, counter-screen for LEDGF/p75 integration inhibitor project, biochemical, TR-FRET; shares compounds with LEDGF integ inh; AID 1053131, 2014; activation, % at 7.7 µM; 17% of 2,000 active; TR-FRET HIV-1 integrase multimerization; in the data active means activation above about 8.9%
TR-FRET interf – TR-FRET optical interference artefacts, confirmation, artefact control for LEDGF/p75-dependent integration inhibitor project, biochemical, HIV-1 IN multimerization. shares compounds with LEDGF integ inh. 2,000 tested, under 10 active. inhibition, % at 7.7 µM. TR-FRET optical interference counterscreen. AID 1053135, 2014;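 active means inhibition above the mean over all tested compounds plus 3 SD, which no compound reached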;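 further: 0% = integrase with antibodies and DMSO and 100% = antibodies without integrase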
LEDGF integ conf – inhibitors of HIV-1 IN-LEDGF/p75 DNA integration, confirmation, biochemical, TR-FRET; shares compounds with LEDGF integ inh; AID 1053136, 2014; TR-FRET LEDGF/p75-dependent HIV-1 integration; inhibition, % at 3.7 µM; 36% of 2,000 active; in the data active means inhibition above about 14%
Numbers without * were called inactive; · = no result shown. Hits are enriched below; roughly 2.5% of the tested compounds scored in any of these assays.

SMILES	LEDGF integ inh	UHRF1 MBD2 ctr	PRMT1 inh	MBD2 DNA inh	IN multimer act	TR-FRET interf	LEDGF integ conf
Cc1ccc(N2C(=O)NC(=O)/C(=C/C=C/c3ccco3)C2=O)cc1	35.2*	10.2	24.0*	-2.9	-0.9	4.6	24.3*
CC(C)c1ccc(N2C(=O)NC(=O)/C(=C/C=C/c3ccco3)C2=O)cc1	23.6*	1.8	9.2	-0.2	3.2	-11.7	26.7*
COc1cc2c(cc1O)[C@@H]1Cc3ccc(OC)c(O)c3CN1CC2	38.2*	5.8	4.5	-1.8	5.6	-20.0	44.5*
COc1ccc(NC2(C#N)CCCCC2)cc1	1.4	1.8	0.4	4.0	·	·	·
C=C1[C@H]2CC[C@H]3[C@]4(C)C[C@H](O[C@@H]5OC(CO)[C@@H](OSOOO)[C@H](OS(=O)(=O)O)[C@H]5OC(=O)CC(C)C)C[C@@H](C(=O)O)[C@H]4CC[C@]3(C2)[C@H]1O (stereo partly drawn)	14.3*	2.9	-3.3	-7.4	-2.1	10.7	14.9*
O=c1[nH]c(=O)n(Cc2ccco2)c(O)c1C=NCc1ccco1	14.7*	5.6	10.5	1.7	-1.7	8.7	11.9
O=C(C1CCC(=O)N1C1CCCCC1)N1CCC2(CC1)OCCO2 (stereo not drawn)	1.5	0.1	-1.5	0.7	·	·	·
CN1CCCN(C(=O)COc2ccc(F)cc2F)CC1	-2.2	-1.8	0.1	-0.8	·	·	·
Cc1ccccc1C(O)(Cc1ccccc1)C1CN2CCC1CC2 (stereo not drawn)	4.0	16.3	-1.1	10.0	·	·	·
O=C1NC(=O)N(Cc2ccc(F)cc2)C(=O)/C1=C\C=C\c1ccco1	29.6*	5.0	19.9	-4.1	3.0	-11.1	19.9*
CCc1ccccc1N1C(=O)/C(=C/c2ccc(N3CCN(C)CC3)o2)C(=O)NC1=S	16.6*	5.7	12.3	-3.2	2.4	-8.4	13.5*
C=C1C(=O)OC2CCN3CC=C(COC(=O)C(C)(O)C4(CO4)C1C)C23 (stereo not drawn)	37.1*	41.2*	7.5	9.2	-0.2	0.9	-3.1
C=C(C)CC1(CC)C(=O)NC(=S)NC1=O	20.3*	3.5	-6.4	-0.9	0.6	-3.1	-4.8
O=C(Cc1cccs1)N1CCC2(CC1)OCCO2	6.2	-2.3	-1.4	-6.8	·	·	·
CCN(CC)c1ccc(/C=C2\C(=O)NC(=O)N(Cc3ccco3)C2=O)cc1	70.9*	65.5*	22.3*	7.8	-0.6	3.1	54.4*
O=C1N[C@H](Cc2ccccc2)C(=O)N2[C@@H]3[C@H](C[C@@H]12)c1ccccc1N3OOSc1ccccc1	-0.6	-3.1	-1.5	-1.7	·	·	·
Cc1ccccc1-n1c(C)nc2ccsc2c1=O	1.8	1.5	4.7	0.3	·	·	·
O=[N+]([O-])c1ccc(C(c2ccc([N+](=O)[O-])cc2)c2ccc([N+](=O)[O-])cc2)cc1	-0.8	-0.4	2.0	-4.3	·	·	·
O=[N+]([O-])c1ccc(C2[C@H]3C(c4ccccc4)=NC4(CCCCC4)N23)cc1 (stereo partly drawn)	2.8	3.2	-1.1	-4.2	·	·	·
COc1ccccc1-n1c(O)c(/C=N/N2CCCCC2)c(=O)n(-c2ccccc2OC)c1=S	2.0	-1.1	-0.9	2.7	·	·	·
CC1CCCN(C(=O)CCl)C1 (stereo not drawn)	70.7*	-1.1	-2.1	-0.1	0.2	-1.1	-4.0
CCCCn1c(NC(=O)c2ccc(Br)o2)c(C(=O)OCC)c2nc3ccccc3nc21	17.0*	4.4	8.3	-3.9	-0.8	2.8	68.8*
Cc1cc(/C=C2/C(=O)NC(=O)N(Cc3ccco3)C2=O)c(C)n1-c1ccccc1O	25.7*	8.6	8.9	-6.1	0.6	-3.1	-3.5
CCCCn1c(NS(=O)(=O)c2ccccc2)c(C(=O)OCC)c2nc3ccccc3nc21	30.7*	12.0	4.9	7.2	0.3	-1.1	65.9*
Cc1cc(C)cc(N2C(=O)NC(=O)/C(=C\C=C\c3ccco3)C2=O)c1	34.5*	15.2	14.5	-0.4	-0.6	3.2	29.3*
SMILES	LEDGF integ inh	UHRF1 MBD2 ctr	PRMT1 inh	MBD2 DNA inh	IN multimer act	TR-FRET interf	LEDGF integ conf
O=C1NC(=O)C(=Cc2cc3c(cc2[N+](=O)[O-])OCO3)C(=O)N1	20.7*	-4.5	12.7	-7.3	7.0	-24.6	0.0
CC(=O)C1C2c3ccccc3O[C@@]1(C)N=c1s/c(=C/c3ccoc3)c(=O)n12 (stereo partly drawn)	6.7	-4.4	2.9	-4.8	·	·	·
C[C@]12CCC3C(CC[C@H]4C[C@H](N)CC[C@]34C)C1CC[C@H]2O (stereo partly drawn)	21.2*	1.1	3.1	-1.9	-3.0	15.4	-0.9
CCN(CC)c1ccc(/C=C2/C(=O)NC(=O)N(CC3CCCO3)C2=O)cc1 (stereo not drawn)	-1.4	-6.4	7.2	2.4	·	·	·
COC(=O)C1=C(c2cccc(OC)c2OC)C[C@@H]2CC[C@H]1N2C(=O)N1CCCC1	3.5	0.6	0.2	0.5	·	·	·
CCCCC(=O)N/N=C/c1c(O)n(Cc2ccco2)c(=O)[nH]c1=O	26.9*	16.8	7.9	-1.8	0.4	-2.1	2.5
CCc1ccccc1N1C(=O)NC(=O)/C(=C\c2cc(C)n(C)c2C)C1=O	2.3	0.4	1.9	-0.5	·	·	·
